Here are results for one sequence from publication PMC7862700, “An all-to-all approach to the identification of sequence-specific readers for epigenetic DNA modifications on cytosine”.

Common to all, as to experiment: DAPPL (digital affinity profiling via proximity ligation, sequencing); 10 mM Tris-HCl pH 7.5, 50 mM NaCl, 1 mM DTT, 4% glycerol, room temperature, 30 min; GST-TFs on glutathione beads, 16-mer random dsDNA library, 0.1% formaldehyde crosslink after washing; high values mean tight binding
For one test, the target named is T1, FLI1 (Homo sapiens, UniProt Q01543 1-452).
T1 sequence: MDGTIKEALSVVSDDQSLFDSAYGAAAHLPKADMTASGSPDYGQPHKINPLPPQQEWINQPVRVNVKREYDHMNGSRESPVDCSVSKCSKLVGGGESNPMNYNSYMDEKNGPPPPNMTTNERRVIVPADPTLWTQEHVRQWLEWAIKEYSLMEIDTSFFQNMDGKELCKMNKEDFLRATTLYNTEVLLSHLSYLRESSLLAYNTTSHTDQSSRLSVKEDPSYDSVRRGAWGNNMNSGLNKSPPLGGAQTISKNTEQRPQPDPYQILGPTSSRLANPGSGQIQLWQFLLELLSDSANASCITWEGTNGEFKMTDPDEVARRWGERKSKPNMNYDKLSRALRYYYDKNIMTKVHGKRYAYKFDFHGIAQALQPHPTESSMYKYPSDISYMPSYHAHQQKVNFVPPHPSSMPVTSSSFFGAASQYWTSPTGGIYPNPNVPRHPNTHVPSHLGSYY
The following applies: protein: recombinant; tags: N-terminal GST; dsDNA, one strand shown. Put shortly:
(§1)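 Pools of DNA-barcoded human transcription factors, expressed in yeast as GST fusions on glutathione beads and combined with a tag-only sample, were incubated with 200 nmole of a 16-mer random double-stranded DNA library. Incubation took 30 min at room temperature in Tris/NaCl/DTT/glycerol buffer and was followed by washing, 0.1% formaldehyde crosslinking, proximity ligation (BsaI/T4 ligase, 1 h, 37 °C), PCR amplification and sequencing on an Illumina NextSeq500. Binding signal is the ratio of a hexamer's read frequency for a factor to its frequency for the tag-only sample.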

The target in the next test is T2, ELK1 (Homo sapiens, UniProt P19419 1-428).
T2 sequence: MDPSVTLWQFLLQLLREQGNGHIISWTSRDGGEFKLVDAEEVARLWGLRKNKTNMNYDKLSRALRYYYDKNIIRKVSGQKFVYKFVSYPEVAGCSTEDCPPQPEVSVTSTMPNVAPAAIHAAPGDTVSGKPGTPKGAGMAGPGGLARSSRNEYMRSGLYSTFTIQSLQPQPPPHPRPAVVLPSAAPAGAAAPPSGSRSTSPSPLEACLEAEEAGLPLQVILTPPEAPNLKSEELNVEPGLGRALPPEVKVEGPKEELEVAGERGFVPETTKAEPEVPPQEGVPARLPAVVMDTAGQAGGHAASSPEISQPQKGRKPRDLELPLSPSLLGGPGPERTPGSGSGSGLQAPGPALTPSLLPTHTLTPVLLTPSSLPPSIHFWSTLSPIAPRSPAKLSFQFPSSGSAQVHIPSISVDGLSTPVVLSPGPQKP
The note with it: protein: recombinant; tags: N-terminal GST; dsDNA, one strand shown. In short, it runs like this: as §1

In the next test the target is T3, GABPA (Homo sapiens, UniProt Q06546 1-454).
T3 sequence: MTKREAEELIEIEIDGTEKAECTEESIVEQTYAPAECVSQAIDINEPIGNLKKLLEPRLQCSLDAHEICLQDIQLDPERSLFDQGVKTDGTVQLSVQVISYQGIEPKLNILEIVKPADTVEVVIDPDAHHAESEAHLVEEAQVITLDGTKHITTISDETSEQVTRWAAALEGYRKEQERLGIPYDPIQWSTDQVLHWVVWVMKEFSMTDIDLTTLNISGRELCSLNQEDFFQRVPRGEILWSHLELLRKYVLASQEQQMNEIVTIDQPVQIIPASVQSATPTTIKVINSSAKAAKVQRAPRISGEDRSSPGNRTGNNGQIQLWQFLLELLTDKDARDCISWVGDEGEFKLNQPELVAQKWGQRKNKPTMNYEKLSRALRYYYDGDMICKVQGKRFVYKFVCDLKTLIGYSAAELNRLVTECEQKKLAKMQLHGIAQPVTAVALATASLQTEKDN
The note with it: protein: recombinant; tags: N-terminal GST; dsDNA, one strand shown. Put shortly:
as §1

For the next test, the target named is T4, ERG (Homo sapiens, UniProt P11308 1-479).
T4 sequence: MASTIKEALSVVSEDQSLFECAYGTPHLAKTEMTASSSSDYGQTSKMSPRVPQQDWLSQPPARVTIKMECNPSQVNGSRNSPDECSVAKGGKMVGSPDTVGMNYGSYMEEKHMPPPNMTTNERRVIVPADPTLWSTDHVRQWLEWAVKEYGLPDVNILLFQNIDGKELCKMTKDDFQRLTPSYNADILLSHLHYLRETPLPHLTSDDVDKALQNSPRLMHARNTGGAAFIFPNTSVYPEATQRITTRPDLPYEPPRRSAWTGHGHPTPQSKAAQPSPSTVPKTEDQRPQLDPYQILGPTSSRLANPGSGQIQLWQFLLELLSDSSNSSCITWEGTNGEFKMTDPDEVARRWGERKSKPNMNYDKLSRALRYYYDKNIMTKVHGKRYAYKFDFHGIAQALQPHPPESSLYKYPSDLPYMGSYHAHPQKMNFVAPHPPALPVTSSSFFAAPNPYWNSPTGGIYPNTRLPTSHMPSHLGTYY
The note with it: protein: recombinant; tags: N-terminal GST; dsDNA, one strand shown. Put shortly:
as §1

The next test concerns the target ELF1 (Homo sapiens, UniProt P32519 1-619). The following applies: protein: recombinant; tags: N-terminal GST; dsDNA, one strand shown. In short, it runs like this:
as §1

Another test has as its target T5, EHF (Homo sapiens, UniProt Q9NZC4 1-300).
T5 sequence: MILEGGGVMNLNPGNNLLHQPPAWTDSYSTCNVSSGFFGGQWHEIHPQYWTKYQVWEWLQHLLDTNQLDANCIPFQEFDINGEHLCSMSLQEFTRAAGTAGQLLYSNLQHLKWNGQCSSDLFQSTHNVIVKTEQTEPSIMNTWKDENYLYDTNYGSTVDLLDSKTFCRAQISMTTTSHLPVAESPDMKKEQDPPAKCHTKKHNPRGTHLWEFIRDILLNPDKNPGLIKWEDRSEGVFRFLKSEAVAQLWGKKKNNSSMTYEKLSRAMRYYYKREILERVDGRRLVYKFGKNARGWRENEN
The note with it: protein: recombinant; tags: N-terminal GST; dsDNA, one strand shown. In short, it runs like this:
as §1

The next test deals with SPI1 (Homo sapiens, UniProt P17947 1-270). The following applies: protein: recombinant; tags: N-terminal GST; dsDNA, one strand shown. Put shortly: as §1
Another test concerns the target SPIB (Homo sapiens, UniProt Q01892 1-262). The note with it: protein: recombinant; tags: N-terminal GST; dsDNA, one strand shown. Put shortly: as §1
A further test concerns the target T6, FEV (Homo sapiens, UniProt Q99581 1-238).
T6 sequence: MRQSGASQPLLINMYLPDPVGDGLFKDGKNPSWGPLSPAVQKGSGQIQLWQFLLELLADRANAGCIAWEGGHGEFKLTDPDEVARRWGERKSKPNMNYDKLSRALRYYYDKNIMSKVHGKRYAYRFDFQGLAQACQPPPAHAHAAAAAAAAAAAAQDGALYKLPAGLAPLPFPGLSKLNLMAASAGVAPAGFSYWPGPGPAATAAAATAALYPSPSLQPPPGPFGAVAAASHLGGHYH
The following applies: protein: recombinant; tags: N-terminal GST; dsDNA, one strand shown. Put shortly: as §1

The next test deals with ETV5 (Homo sapiens, UniProt P41161 1-510). The following applies: protein: recombinant; tags: N-terminal GST; dsDNA, one strand shown. In short, it runs like this:
as §1

Another test addresses HSF1 (Homo sapiens, UniProt Q00613 1-529). The following applies: protein: recombinant; tags: N-terminal GST; chain copies: 3; dsDNA, one strand shown. Put shortly:
as §1

The target of a further test is T7, SPIC (Homo sapiens, UniProt Q8N5J4 1-248).
T7 sequence: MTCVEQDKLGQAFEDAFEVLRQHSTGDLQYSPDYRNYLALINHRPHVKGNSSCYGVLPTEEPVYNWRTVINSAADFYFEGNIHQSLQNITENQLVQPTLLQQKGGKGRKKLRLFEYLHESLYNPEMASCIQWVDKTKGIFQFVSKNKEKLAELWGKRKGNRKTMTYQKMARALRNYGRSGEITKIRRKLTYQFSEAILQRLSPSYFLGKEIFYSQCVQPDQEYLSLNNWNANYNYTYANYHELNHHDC
The note with it: protein: recombinant; tags: N-terminal GST; dsDNA, one strand shown. Put shortly:
as §1

The target of the next test is ELF4 (Homo sapiens, UniProt Q99607 1-663). The note with it: protein: recombinant; tags: N-terminal GST; dsDNA, one strand shown. Put shortly:
as §1

The next test has as its target T8, ELK4 (Homo sapiens, UniProt P28324-2 1-405).
T8 sequence: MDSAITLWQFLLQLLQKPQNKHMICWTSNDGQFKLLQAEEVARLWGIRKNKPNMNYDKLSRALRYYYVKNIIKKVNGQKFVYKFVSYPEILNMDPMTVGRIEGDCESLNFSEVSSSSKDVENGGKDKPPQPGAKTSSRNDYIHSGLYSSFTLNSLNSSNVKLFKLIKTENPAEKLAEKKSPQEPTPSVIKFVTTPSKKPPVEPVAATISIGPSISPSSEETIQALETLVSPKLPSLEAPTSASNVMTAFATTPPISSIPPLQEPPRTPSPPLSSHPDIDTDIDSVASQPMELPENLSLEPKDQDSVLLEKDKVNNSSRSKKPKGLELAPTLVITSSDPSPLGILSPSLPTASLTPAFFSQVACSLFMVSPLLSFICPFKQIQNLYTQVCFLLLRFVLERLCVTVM
The following applies: protein: recombinant; tags: N-terminal GST; dsDNA, one strand shown. In short, it runs like this: as §1

The next test has as its target T9, ETV2 (Homo sapiens, UniProt O00321 1-342).
T9 sequence: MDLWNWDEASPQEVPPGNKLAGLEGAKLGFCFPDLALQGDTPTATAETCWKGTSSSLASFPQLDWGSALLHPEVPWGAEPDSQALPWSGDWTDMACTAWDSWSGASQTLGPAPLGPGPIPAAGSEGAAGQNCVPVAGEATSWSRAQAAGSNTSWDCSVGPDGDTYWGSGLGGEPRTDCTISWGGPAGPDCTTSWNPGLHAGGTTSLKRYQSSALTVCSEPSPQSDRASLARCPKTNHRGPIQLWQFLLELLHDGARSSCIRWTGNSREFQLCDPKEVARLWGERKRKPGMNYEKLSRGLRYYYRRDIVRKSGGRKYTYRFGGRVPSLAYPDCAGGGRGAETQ
The note with it: protein: recombinant; tags: N-terminal GST; dsDNA, one strand shown. Put shortly:
as §1

The next test has as its target T10, ELF3 (Homo sapiens, UniProt P78545 1-371).
T10 sequence: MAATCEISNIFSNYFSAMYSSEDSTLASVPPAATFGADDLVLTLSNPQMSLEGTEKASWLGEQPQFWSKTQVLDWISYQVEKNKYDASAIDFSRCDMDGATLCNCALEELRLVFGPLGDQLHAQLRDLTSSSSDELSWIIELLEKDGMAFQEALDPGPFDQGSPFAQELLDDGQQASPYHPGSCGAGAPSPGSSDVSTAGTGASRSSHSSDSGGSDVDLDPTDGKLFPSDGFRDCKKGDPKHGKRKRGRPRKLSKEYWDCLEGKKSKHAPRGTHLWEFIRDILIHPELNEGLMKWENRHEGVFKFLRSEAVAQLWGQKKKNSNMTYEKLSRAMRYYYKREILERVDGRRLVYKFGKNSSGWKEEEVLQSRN
The following applies: protein: recombinant; tags: N-terminal GST; dsDNA, one strand shown. In short, it runs like this:
as §1

In the next test the target is CRX (Homo sapiens, UniProt O43186 1-299). The note with it: protein: recombinant; tags: N-terminal GST; dsDNA, one strand shown. In short, it runs like this:
as §1

The target of a further test is ETV1 (Homo sapiens, UniProt P50549 1-477). The following applies: protein: recombinant; tags: N-terminal GST; dsDNA, one strand shown. Put shortly: as §1
Chain of ETV1 (P50549 whole entry): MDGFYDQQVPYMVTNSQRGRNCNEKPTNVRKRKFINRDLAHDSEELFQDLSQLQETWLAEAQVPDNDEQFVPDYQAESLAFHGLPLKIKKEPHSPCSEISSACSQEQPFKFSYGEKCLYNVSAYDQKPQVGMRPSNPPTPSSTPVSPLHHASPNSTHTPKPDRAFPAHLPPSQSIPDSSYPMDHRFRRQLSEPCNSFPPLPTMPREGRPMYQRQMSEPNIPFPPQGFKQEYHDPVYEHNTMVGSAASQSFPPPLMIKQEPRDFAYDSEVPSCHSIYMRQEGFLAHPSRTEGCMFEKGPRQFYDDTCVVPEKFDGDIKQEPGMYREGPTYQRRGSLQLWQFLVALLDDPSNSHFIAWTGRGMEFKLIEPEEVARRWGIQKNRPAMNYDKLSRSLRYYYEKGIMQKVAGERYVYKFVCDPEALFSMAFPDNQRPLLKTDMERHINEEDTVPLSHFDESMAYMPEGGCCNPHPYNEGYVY

Chain of CRX (O43186 whole entry): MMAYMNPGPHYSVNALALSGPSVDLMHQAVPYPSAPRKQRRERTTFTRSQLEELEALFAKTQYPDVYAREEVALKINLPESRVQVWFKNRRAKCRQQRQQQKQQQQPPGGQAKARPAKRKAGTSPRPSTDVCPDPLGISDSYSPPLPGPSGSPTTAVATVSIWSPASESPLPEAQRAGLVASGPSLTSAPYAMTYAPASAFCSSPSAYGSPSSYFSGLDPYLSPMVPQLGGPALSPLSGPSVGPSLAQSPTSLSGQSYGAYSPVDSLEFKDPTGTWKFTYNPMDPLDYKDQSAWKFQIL
Chain of ELF4 (Q99607 whole entry): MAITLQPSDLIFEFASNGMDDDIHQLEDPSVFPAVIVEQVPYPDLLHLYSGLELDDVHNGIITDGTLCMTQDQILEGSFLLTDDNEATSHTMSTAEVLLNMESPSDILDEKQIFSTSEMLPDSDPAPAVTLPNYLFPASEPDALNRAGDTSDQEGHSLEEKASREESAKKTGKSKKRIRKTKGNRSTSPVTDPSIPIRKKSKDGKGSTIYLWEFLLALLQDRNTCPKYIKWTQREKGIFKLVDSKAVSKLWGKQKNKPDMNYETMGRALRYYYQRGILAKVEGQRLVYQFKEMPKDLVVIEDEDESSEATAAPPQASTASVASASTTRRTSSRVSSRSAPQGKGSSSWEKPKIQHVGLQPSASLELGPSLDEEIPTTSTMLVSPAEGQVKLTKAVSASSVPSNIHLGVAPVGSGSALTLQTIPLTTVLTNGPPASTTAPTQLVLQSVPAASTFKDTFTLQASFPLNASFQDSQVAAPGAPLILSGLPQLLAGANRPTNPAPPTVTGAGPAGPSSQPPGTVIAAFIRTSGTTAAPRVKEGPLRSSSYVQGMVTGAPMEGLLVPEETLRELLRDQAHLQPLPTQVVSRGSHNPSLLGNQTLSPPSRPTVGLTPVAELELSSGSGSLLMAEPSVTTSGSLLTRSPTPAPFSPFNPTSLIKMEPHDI
Chain of ELF1 (P32519 whole entry): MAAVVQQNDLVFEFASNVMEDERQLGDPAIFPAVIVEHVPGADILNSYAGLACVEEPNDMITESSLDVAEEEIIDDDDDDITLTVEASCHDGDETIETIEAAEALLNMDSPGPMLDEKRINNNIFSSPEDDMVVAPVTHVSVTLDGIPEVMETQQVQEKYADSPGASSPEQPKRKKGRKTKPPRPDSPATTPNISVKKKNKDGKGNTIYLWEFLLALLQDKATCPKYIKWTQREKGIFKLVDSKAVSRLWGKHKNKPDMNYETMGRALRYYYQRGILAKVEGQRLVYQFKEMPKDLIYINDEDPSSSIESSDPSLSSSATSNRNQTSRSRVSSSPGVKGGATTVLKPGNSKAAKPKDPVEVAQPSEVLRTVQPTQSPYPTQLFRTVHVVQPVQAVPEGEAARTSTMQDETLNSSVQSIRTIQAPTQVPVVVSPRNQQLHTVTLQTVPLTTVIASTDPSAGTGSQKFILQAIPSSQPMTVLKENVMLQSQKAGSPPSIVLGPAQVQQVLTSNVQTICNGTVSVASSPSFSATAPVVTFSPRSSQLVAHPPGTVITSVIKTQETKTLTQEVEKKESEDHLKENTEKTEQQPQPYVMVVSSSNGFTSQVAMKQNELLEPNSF
Chain of ETV5 (P41161 whole entry): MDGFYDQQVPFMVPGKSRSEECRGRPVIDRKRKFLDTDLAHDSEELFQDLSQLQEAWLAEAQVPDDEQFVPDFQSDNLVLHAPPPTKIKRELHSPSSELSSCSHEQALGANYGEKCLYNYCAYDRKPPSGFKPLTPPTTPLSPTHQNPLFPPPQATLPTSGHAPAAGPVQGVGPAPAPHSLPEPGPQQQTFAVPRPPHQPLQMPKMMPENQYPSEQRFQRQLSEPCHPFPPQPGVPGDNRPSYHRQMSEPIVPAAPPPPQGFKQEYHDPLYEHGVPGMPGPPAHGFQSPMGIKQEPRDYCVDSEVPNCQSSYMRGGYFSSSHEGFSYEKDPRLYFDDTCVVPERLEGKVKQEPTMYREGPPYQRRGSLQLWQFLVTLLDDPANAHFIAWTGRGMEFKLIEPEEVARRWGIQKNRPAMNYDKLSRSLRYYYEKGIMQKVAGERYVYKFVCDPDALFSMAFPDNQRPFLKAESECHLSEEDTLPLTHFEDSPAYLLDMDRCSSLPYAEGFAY
Chain of SPIB (Q01892 whole entry): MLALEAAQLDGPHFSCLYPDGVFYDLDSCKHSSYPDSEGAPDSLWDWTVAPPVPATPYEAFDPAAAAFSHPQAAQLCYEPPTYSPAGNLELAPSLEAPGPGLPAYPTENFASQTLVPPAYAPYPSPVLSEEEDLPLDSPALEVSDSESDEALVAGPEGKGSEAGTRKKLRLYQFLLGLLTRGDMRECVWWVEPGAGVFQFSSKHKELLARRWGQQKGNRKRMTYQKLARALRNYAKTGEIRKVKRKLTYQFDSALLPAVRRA
Chain of HSF1 (Q00613 whole entry): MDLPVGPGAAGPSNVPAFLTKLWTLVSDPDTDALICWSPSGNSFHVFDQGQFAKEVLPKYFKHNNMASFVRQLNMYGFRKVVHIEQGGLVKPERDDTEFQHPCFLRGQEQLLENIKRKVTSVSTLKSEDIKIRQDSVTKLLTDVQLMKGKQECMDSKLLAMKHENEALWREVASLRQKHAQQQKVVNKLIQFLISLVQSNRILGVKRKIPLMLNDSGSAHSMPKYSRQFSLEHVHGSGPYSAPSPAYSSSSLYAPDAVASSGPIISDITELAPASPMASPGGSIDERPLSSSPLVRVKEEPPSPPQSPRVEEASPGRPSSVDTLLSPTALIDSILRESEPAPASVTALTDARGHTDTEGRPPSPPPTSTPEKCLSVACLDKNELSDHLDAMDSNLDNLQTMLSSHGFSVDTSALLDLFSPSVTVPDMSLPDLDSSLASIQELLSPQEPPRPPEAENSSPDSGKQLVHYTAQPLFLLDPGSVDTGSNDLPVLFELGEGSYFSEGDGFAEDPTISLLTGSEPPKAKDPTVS

ATTAAG: the binding signal was 1.04 fold enrichment (6-mer frequency, TF over GST control) in the test with FLI1; 1.07 fold enrichment (6-mer frequency, TF over GST control) with ELK1; 1.09 fold enrichment (6-mer frequency, TF over GST control) with GABPA; 1.01 fold enrichment (6-mer frequency, TF over GST control) in the test with ERG; 1.08 fold enrichment (6-mer frequency, TF over GST control) with ELF1; 1.04 fold enrichment (6-mer frequency, TF over GST control) with EHF. Besides, the binding signal is 1.03 fold enrichment (6-mer frequency, TF over GST control) with SPI1; 1.06 fold enrichment (6-mer frequency, TF over GST control) in the test with SPIB; 1.02 fold enrichment (6-mer frequency, TF over GST control) with FEV; 1.01 fold enrichment (6-mer frequency, TF over GST control) in the test with ETV5; 2 fold enrichment (6-mer frequency, TF over GST control) with HSF1; 1.04 fold enrichment (6-mer frequency, TF over GST control) in the test with SPIC. For the same sequence, the binding signal is 1.06 fold enrichment (6-mer frequency, TF over GST control) in the test with ELF4; 1.04 fold enrichment (6-mer frequency, TF over GST control) with ELK4; 1.03 fold enrichment (6-mer frequency, TF over GST control) with ETV2; 1.14 fold enrichment (6-mer frequency, TF over GST control) in the test with ELF3; 3.35 fold enrichment (6-mer frequency, TF over GST control) with CRX; 1.03 fold enrichment (6-mer frequency, TF over GST control) with ETV1.
